From paper PMC5700166
Numbering of substitutions follows the chain as printed.

How the values were obtained:
Assay in all cases: protein-binding microarray (PBM); PBM: ~300 nM protein, 6 mM HEPES pH 7.8, 80 mM KCl, 0.5 mM EDTA, 0.5 mM EGTA, 6% glycerol, 35 ng/ul poly-dIdC, 1% milk, 1 h, room temperature; Ap Aiptasia and Nv Nematostella (sea anemones) / Co Capsaspora / Aq Amphimedon (sponge) / Dm Drosophila / Hu human; RHD is the Rel homology domain; high values mean tight binding
Settings in all cases: dsDNA, one strand shown
GST-Ap-NF-kB RHD = biological target: T1, GST-Ap-NF-kB RHD (Exaiptasia pallida (Aiptasia), UniProt A0A913YAJ5 2-422)
T1 sequence: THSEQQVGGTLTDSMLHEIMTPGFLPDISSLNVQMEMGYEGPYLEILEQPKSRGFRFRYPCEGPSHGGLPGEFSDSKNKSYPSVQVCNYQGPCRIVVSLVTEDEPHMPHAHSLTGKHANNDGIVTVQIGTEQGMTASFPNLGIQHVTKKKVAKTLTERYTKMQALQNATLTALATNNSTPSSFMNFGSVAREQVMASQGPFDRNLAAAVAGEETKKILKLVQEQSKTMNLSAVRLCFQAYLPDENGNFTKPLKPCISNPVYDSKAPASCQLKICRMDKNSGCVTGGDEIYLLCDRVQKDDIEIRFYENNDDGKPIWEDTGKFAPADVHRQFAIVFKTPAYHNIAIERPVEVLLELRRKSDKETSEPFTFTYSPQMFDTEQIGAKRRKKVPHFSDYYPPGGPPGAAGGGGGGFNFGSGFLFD

[1] = biological target: T2, GST-Nv-NF-kB (Cys allele) (Nematostella vectensis, UniProt E5G601 2-411)
T2 sequence: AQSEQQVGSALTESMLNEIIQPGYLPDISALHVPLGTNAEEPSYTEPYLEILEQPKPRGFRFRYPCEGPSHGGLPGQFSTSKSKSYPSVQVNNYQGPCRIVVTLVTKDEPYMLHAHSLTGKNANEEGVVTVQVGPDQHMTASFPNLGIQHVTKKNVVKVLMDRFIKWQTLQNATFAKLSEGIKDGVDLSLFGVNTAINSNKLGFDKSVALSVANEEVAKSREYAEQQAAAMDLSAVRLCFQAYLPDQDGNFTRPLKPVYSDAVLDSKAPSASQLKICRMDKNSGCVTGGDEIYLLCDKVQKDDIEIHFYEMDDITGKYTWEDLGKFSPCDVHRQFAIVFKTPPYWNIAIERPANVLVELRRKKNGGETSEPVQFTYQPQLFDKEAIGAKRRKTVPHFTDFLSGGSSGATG

[2] = biological target: T3, GST-Nv-NF-kB (Ser allele) (Nematostella vectensis, UniProt A7UNT2 2-411)
T3 sequence: T2 sequence with Q21R, C66S, S207N, E215Q, V217A, E225K, A268E, D399E

GST-Co-NF-kB = biological target: T4, GST-Co-NF-kB (Capsaspora owczarzaki, UniProt F1ARL5 200-546)
T4 sequence: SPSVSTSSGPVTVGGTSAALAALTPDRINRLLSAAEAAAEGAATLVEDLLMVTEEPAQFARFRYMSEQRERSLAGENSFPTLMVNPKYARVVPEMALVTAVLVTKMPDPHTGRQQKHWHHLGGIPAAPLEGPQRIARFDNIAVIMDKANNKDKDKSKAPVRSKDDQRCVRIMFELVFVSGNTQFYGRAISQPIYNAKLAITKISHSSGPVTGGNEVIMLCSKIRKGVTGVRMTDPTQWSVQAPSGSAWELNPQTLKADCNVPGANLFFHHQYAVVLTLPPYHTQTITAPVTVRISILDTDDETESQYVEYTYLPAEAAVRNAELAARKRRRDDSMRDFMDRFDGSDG

GST-Dm-Relish = biological target: T5, GST-Dm-Relish (Drosophila melanogaster, UniProt Q94527 99-473)
T5 sequence: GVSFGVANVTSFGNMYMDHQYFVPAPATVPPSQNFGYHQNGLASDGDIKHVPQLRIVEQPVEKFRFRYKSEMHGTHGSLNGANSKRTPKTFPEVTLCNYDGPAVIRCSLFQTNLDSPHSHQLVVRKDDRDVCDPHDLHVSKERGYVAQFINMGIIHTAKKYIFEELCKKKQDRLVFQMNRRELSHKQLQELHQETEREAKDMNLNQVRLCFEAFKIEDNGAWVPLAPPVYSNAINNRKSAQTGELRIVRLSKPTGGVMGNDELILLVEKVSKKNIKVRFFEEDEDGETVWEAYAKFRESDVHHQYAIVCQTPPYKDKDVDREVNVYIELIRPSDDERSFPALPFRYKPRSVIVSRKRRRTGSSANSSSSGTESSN

GST-Aq-NF-kB = biological target: T6, GST-Aq-NF-kB (Amphimedon queenslandica, UniProt A9Y5G7 2-389)
T6 sequence: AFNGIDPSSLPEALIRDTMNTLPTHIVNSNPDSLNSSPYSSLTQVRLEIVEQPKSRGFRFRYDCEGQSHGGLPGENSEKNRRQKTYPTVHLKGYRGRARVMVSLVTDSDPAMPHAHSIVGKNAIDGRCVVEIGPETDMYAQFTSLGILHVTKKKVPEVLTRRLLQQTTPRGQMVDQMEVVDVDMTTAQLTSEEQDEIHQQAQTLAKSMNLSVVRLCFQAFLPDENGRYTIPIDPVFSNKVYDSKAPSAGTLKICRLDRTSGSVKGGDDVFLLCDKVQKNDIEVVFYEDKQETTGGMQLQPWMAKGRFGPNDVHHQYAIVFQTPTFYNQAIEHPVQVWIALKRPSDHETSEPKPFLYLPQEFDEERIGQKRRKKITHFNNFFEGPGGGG

Question: Which results are given for “CCGATTAACATCAGGGAAAAAAATGATGTTAATCGGGTCTTGATTCGCTTGACGCTGCTG”?
Answer: binding signal (GST-Ap-NF-kB RHD): 3.48 z-score; binding signal [1]: 5.81 z-score; binding signal [2]: 7.5 z-score; binding signal (GST-Co-NF-kB): 5.71 z-score; binding signal (GST-Dm-Relish): 2.19 z-score; binding signal (GST-Aq-NF-kB): 4.63 z-score

Question: “CCGATTAACATCAAAAAATTACCTGATGTTAATCGGGTCTTGATTCGCTTGACGCTGCTG” was tested. Which binding signal (GST-Ap-NF-kB RHD) did it give?
Answer: 2.19 z-score

Question: What about the binding signal [1] of the same sequence?
Answer: 4.07 z-score

Question: And the binding signal [2]?
Answer: 6.92 z-score

Question: And the binding signal (GST-Dm-Relish)?
Answer: 6.23 z-score

Question: And the binding signal (GST-Aq-NF-kB)?
Answer: 3.3 z-score

Question: “CCGATTAACATCAGGGGTAGGTTTGATGTTAATCGGGTCTTGATTCGCTTGACGCTGCTG” was tested. Which binding signal (GST-Ap-NF-kB RHD) did it give?
Answer: 2.16 z-score

Question: What about the binding signal [1] of the same sequence?
Answer: 1.65 z-score

Question: What about the binding signal (GST-Co-NF-kB) of the same sequence?
Answer: 3.22 z-score

Question: And the binding signal (GST-Aq-NF-kB)?
Answer: 2.1 z-score

Question: How did the binding signal (GST-Ap-NF-kB RHD) turn out when “CCGATTAACATCATCAGGGAAAATGATGTTAATCGGGTCTTGATTCGCTTGACGCTGCTG” was run?
Answer: 2.12 z-score

Question: What about the binding signal [1] of the same sequence?
Answer: 4.35 z-score

Question: What about the binding signal (GST-Co-NF-kB) of the same sequence?
Answer: 2.95 z-score

Question: What about the binding signal (GST-Aq-NF-kB) of the same sequence?
Answer: 2.95 z-score

Question: With “CCGATTAACATCAAGCGTTTCCCTGATGTTAATCGGGTCTTGATTCGCTTGACGCTGCTG” as the sequence, how does the binding signal (GST-Ap-NF-kB RHD) read?
Answer: 2.29 z-score

Question: What about the binding signal [1] of the same sequence?
Answer: 3.6 z-score

Question: And the binding signal (GST-Co-NF-kB)?
Answer: 2.62 z-score

Question: What about the binding signal (GST-Aq-NF-kB) of the same sequence?
Answer: 2.82 z-score

Question: Which results are given for “CCGATTAACATCAAGGGAAAAAATGATGTTAATCGGGTCTTGATTCGCTTGACGCTGCTG”?
Answer: binding signal (GST-Ap-NF-kB RHD): 3.77 z-score; binding signal [1]: 5.84 z-score; binding signal [2]: 7.2 z-score; binding signal (GST-Co-NF-kB): 5.23 z-score; binding signal (GST-Dm-Relish): 1.86 z-score; binding signal (GST-Aq-NF-kB): 4.83 z-score

Question: With “CCGATTAACATCAGGTAATTACCTGATGTTAATCGGGTCTTGATTCGCTTGACGCTGCTG” as the sequence, how does the binding signal (GST-Ap-NF-kB RHD) read?
Answer: 2.06 z-score

Question: What about the binding signal [1] of the same sequence?
Answer: 4.18 z-score

Question: And the binding signal [2]?
Answer: 5.28 z-score

Question: What about the binding signal (GST-Dm-Relish) of the same sequence?
Answer: 5.43 z-score

Question: And the binding signal (GST-Aq-NF-kB)?
Answer: 5.11 z-score

Question: How did the binding signal (GST-Ap-NF-kB RHD) turn out when “CCGATTAACATCACCCCCACCCCTGATGTTAATCGGGTCTTGATTCGCTTGACGCTGCTG” was run?
Answer: 3.49 z-score

Question: What about the binding signal [1] of the same sequence?
Answer: 2.96 z-score

Question: What about the binding signal [2] of the same sequence?
Answer: 1.75 z-score

Question: What about the binding signal (GST-Co-NF-kB) of the same sequence?
Answer: 4.43 z-score

Question: And the binding signal (GST-Dm-Relish)?
Answer: 3.84 z-score

Question: And the binding signal (GST-Aq-NF-kB)?
Answer: 3.33 z-score

Question: Which results are given for “CCGATTAACATCAGGGGATAATATGATGTTAATCGGGTCTTGATTCGCTTGACGCTGCTG”?
Answer: binding signal (GST-Ap-NF-kB RHD): 5.41 z-score; binding signal [1]: 5.47 z-score; binding signal [2]: 7.02 z-score; binding signal (GST-Co-NF-kB): 5.65 z-score; binding signal (GST-Dm-Relish): 2.58 z-score; binding signal (GST-Aq-NF-kB): 4.59 z-score

Question: What does the source list for “CCGATTAACATCAAAGCATTCCCTGATGTTAATCGGGTCTTGATTCGCTTGACGCTGCTG”?
Answer: binding signal (GST-Ap-NF-kB RHD): 2.32 z-score; binding signal [1]: 3.04 z-score; binding signal (GST-Co-NF-kB): 2.52 z-score; binding signal (GST-Aq-NF-kB): 3.35 z-score

Question: What does the source list for “CCGATTAACATCAGGGAAGTACATGATGTTAATCGGGTCTTGATTCGCTTGACGCTGCTG”?
Answer: binding signal (GST-Ap-NF-kB RHD): 1.18 z-score; binding signal [1]: 1.34 z-score; binding signal [2]: 1.35 z-score; binding signal (GST-Co-NF-kB): 1.54 z-score; binding signal (GST-Dm-Relish): 9.23 z-score; binding signal (GST-Aq-NF-kB): 2.86 z-score

Question: With “CCGATTAACATCAACCTTTCCCCTGATGTTAATCGGGTCTTGATTCGCTTGACGCTGCTG” as the sequence, how does the binding signal (GST-Ap-NF-kB RHD) read?
Answer: 5.33 z-score

Question: And the binding signal [1]?
Answer: 6.21 z-score

Question: What about the binding signal [2] of the same sequence?
Answer: 7.66 z-score

Question: And the binding signal (GST-Co-NF-kB)?
Answer: 6.19 z-score

Question: What about the binding signal (GST-Dm-Relish) of the same sequence?
Answer: 1.62 z-score

Question: What about the binding signal (GST-Aq-NF-kB) of the same sequence?
Answer: 4.44 z-score

Question: For “CCGATTAACATCACCTTGGGAAATGATGTTAATCGGGTCTTGATTCGCTTGACGCTGCTG”, which binding signal (GST-Ap-NF-kB RHD) is on record?
Answer: 1.21 z-score

Question: What about the binding signal [1] of the same sequence?
Answer: 1.7 z-score

Question: And the binding signal (GST-Co-NF-kB)?
Answer: 2.79 z-score

Question: What about the binding signal (GST-Aq-NF-kB) of the same sequence?
Answer: 1.62 z-score
